Source: PubChem BioAssay (National Center for Advancing Translational Sciences (NCATS))
Shown are actives, neighbours in structure and some others; about 11% of the full set was active somewhere.
JMJD2A Tudor: blocks the human JMJD2A Tudor domain; O75164; AlphaScreen JMJD2A-Tudor / H3K4me3 peptide binding; Potency, µM (titrated, usually from 114 µM), without a hit: top-dose activity change, negative = inhibition, actives largely listed as inhibitors; actives 4.4% (n = 390,000); also: % is scaled to controls: 0 for no effect and ±100 for the full control effect; nearly all actives have a fitted effect of over 50% in size
G9a block: inhibitors of human histone lysine methyltransferase G9a; Potency, µM (top dose mostly 102 µM), inactives show at the highest dose activity, negative = inhibition, actives largely listed as inhibitors; actives 8.8% (n = 350,000); G9a H3K9 monomethylation, AlphaScreen, 2 h; also: % is scaled to controls: 0 for no effect and ±100 for the full control effect; nearly all actives have a fitted effect of over 75% in size
Target sequence (Q96KQ7 913-1193 limits assumed): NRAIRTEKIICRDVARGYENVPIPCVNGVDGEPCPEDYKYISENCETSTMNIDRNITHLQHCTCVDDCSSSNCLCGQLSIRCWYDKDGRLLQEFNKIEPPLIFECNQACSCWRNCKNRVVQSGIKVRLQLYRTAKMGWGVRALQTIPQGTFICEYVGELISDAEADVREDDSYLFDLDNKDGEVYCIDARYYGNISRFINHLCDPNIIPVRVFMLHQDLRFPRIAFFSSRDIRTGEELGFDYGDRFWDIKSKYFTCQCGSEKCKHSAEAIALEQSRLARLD
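Quantitative HTS format: methyltransferase activity on a biotin-tagged H3K9 peptide is measured by AlphaScreen, using a rabbit anti-monomethyl-H3K9 antibody with streptavidin donor and anti-IgG acceptor beads. Final levels are 20 nM enzyme, 500 nM peptide, 20 uM SAM; 2 h RT.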
L3MBTL1 block: inhibitors of human L3MBTL1; actives 0.66% (n = 230,000); AlphaScreen L3MBTL1–H3K9me1 peptide binding; Q9Y468; AID 485360; Potency, µM (highest dose often 57.1 µM), for inactives: at the highest dose activity, negative = inhibition, most hits filed as inhibitors; also: % is scaled to controls: 0 for no effect and ±100 for the full control effect; nearly all actives have a fitted effect of over 60% in size
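AlphaScreen proximity signal between nickel-chelate acceptor and streptavidin donor beads (final 10 ug/mL) reports binding of 50 nM L3MBTL1 to 75 nM biotin-H3 K9me1 peptide; complex incubated with compounds 30 min at room temperature; cefsulodin titration as control.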
HP1b chromo inh: HP1-beta chromodomain-methylated histone interaction inhibition | AID 540317 | AlphaScreen HP1-beta / biotin-H3K9me3 peptide binding | Potency, µM (top dose mostly 114 µM), for the others: at the top dose activity change, negative = inhibition, usual class: inhibitors | P83916 | actives 0.56% (n = 390,000); also: nearly all actives have a fitted effect of over 70% in size
Target sequence (P83916 whole entry, looked up): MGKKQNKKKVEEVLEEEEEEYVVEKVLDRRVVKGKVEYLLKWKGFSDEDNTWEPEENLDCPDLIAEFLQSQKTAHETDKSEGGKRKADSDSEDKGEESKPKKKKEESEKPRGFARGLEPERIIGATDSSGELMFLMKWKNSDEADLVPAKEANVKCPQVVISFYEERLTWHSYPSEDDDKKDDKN
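Compound inhibition of the preformed complex between 50 nM HP1-beta and 50 nM biotinylated H3K9me3 peptide was read by AlphaScreen. Buffer was PBS pH 7.4 with 0.01% Tween-20. Incubations ran 30 min at room temperature, with 10 ug/mL donor/acceptor beads.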
BAZ2B block: BAZ2B (human) inhibition. AlphaScreen BAZ2B-H3K14Ac peptide displacement. AID 504333. Potency, µM (series often up to 114 µM), for inactives: at the top dose activity change, negative = inhibition, hits mostly inhibitors. Q9UIF8. actives 4.4% (n = 360,000); also: % is scaled to controls: 0 for no effect and ±100 for the full control effect; nearly all actives have a fitted effect of over 60% in size
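BAZ2B 50 nM plus b-H3(5-23)K14Ac 50 nM, PBS pH 7.4/0.01% Tween-20, 30 min RT; compound added (max 110 uM), 30 min RT; streptavidin donor/Ni-chelate acceptor beads 10 ug/mL final, 20 min dark; AlphaScreen read.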
The depositor's hits bear a star; ? = inconclusive; · = no result given; ! = not confirmed by another sample; [ ] = remark or other dose. Calls follow the shape of the dose curve; as a rule, active = well fitted inhibition curve with a large enough effect; inconclusive = small, poorly fitted or top-dose-only effect; inactive = no such curve, though single readings can be large or run the other way. Potency is read from the fitted curve at half-maximal effect.

SMILES | JMJD2A Tudor | G9a block | L3MBTL1 block | HP1b chromo inh | BAZ2B block
COc1ccc(NC(C)=O)cc1NC(C)C(=O)Nc1cccc2ccccc12 (centres undefined) | -32% | 50µM* | · | 19% | -32%
COc1ccc(-n2c(/C=C/c3cc(OC)c(OC)cc3OC)nc3cc4ccccc4cc3c2=O)cc1Cl | ? | -14%[59 µM] | · | -3% | 28µM*
Cc1nc(COC(=O)c2ccc(CO)cc2)cs1 | -21% | 1% | -2% | 45% | 4%
Cc1ccccc1CN1CCN(S(=O)(=O)c2ccc(Cl)s2)CC1 | 47% | 35% | · | 111% | 12%
N#Cc1c(NC(=O)CCC(=O)O)sc2c1CCCCC2 | 45µM* | 45µM* | -10% | ? | ?
O=C(NC1(C(F)(F)F)C(=O)Nc2c1c(=O)[nH]c(=O)n2Cc1ccco1)C1CCCCC1 (centres undefined) | 79µM* | 79µM* | · | 3% | 3%
Cc1ccc(Nc2nnc(SCC(=O)c3ccc(Br)s3)s2)c(C)c1 | -18% | 11µM* | -4% | 10% | -27%
CS(=O)(=O)c1ccc(Sc2nc3ccccc3s2)c([N+](=O)[O-])c1 | ? | 0%[59 µM] | -13% | 2% | -38%
CCOc1cc(C(N)=O)cc(Cl)c1OCc1ccccc1 | -12% | -7%[59 µM] | 4% | 24% | ?
O=[N+]([O-])c1ccc(N2CCN(c3ccccc3O)CC2)c(Cl)c1 | -30% | ? | -11% | ? | ?
Cc1cc(N2CCN(C)CC2)nc2ccc(NC(=S)N3CCC4(CC3)OCCO4)cc12 | -2% | 45µM* | · | 1% | -13%
CCOC(=O)c1c(NC(=O)C2C3CCC(O3)C2C(=O)O)sc(C)c1-c1ccc(F)cc1 (centres undefined) | -2% | · | 38% | 27% | 8%
O=C(COc1ccccc1Cl)NC(=S)Nc1ccccc1N1CCCC1 | ? | 40µM* | · | 5% | 20µM*
COc1ccc(S(=O)(=O)N2CCCCCC2)cc1NC(C)C(=O)Nc1ccc(NC(C)=O)cc1 (centres undefined) | -20% | · | · | 1% | ·
COC(=O)c1c(N)n(-c2ccc(NC(C)=O)cc2)c2nc3ccccc3nc12 | -13% | ? | · | 35% | -39%
Cc1nn(CCCC(=O)N2CCc3ccccc3C2)c(=O)c2cc3sccc3n12 | -10% | 79µM* | · | 34% | 1%
CC1C=CCC2C(=O)N(c3ccc(Cl)cc3O)C(=O)C12 (centres undefined) | 16µM* | 9%[59 µM] | 1% | ? | 8%
CC(C(=O)Nc1ncc([N+](=O)[O-])s1)N1C(=O)c2ccccc2S1(=O)=O (centres undefined) | 20µM* | 11µM* | 8% | -9% | -36%
C=CCOc1ccc(/C=C2\SC(=S)N(NS(=O)(=O)c3ccccc3)C2=O)cc1 | ? | 27%[2.33 µM] | · | -25% | 50µM*
Cc1cccc(NC(=O)c2sc3nc(N)c(C#N)cc3c2N)c1 | 35µM* | 10µM* | -4% | 12% | -10%
O=C(NCCC1=CCCCC1)c1ccc2c(=O)n3nc(Nc4ccccc4)sc3nc2c1 | -24% | 3%[59 µM] | · | 13% | 1%
COc1ccc(C2C(C(C)=O)=C(O)C(=O)N2CCc2ccccc2)c(OC)c1 (centres undefined) | 32µM* | ? | · | 11% | ?
CC(C)C1Oc2cc3oc(=O)ccc3cc2C1=O (centres undefined) | 1% | 79µM* | -1% | 33% | -12%
CN1C(=O)/C(=C/c2ccccc2OCc2ccc(C(=O)O)cc2)NC1=S | ? | ? | -7% | 22% | ?
OCC1O[C@@H](O[C@@H]2C(CO)OC(O)C(O)C2O)C(O)C(O)C1O (some centres undefined) | · | -39%[12.7 µM] | · | · | ·
SMILES | JMJD2A Tudor | G9a block | L3MBTL1 block | HP1b chromo inh | BAZ2B block
COc1ccc(-n2ccnc(NCCc3ccccc3)c2=O)cc1OC | -31% | ? | · | -17% | -33%
COc1ccc(C(=O)C(/C=N/O)=N/Nc2ccc(F)cc2)cc1 | -16% | 18µM* | ? | 20% | ?
Clc1ccc(C2=NCCN2)cc1 | -9% | 5%[59 µM] | -8% | 32% | ?
COc1ccc(Cl)cc1-n1c(N)c(C(N)=O)sc1=S | ? | 8.9µM* | 0% | ? | -2%
COc1ccc(N2CC(NC(=O)c3ccco3)CC2=O)cc1 (centres undefined) | -11% | -5%[59 µM] | · | -5% | -6%
O=P(c1ccccc1)(c1ccccc1)c1cc(S(=O)(=O)O)ccc1O | 40µM* | 35µM* | · | 35µM* | 50µM*
COC(=O)C1=C(C)N(c2ccc(C)cc2)/C(=C/c2cccs2)C1=O | -22%[57.1 µM] | -3%[59 µM] | -4% | 47% | 7%
C=CCNc1sc(C(=O)c2ccccc2)c(N)c1-c1nc2ccccc2s1 | ? | 22µM* | ? | 25µM* | ?
c1ccc2c(Nc3nc4c(s3)CCCC4)cccc2c1 | -28%[57.1 µM] | 8%[0.0925 µM] | -6% | ? | 50µM*
O=C(NCn1cnccc1=O)c1ccccc1 | -12% | 24%[12.7 µM] | · | 8% | 3%
Cc1cc(C)cc(NC(=O)C(NS(=O)(=O)c2cccc3nsnc23)c2ccccc2)c1 (centres undefined) | ? | -5%[59 µM] | · | -8% | ·
CC1=NN(C(N)=S)C(=O)C1N=Nc1cccc(Cl)c1C (centres undefined) | 50µM* | · | -7% | ? | 45µM*
Cc1ccccc1Nc1c(-c2c[nH]c3ccccc23)nc2cccc(C)n12 | -11% | 0%[59 µM] | · | 34% | -15%
CC(C)CNCC(=O)N1c2ccccc2Sc2ccccc21 | 11µM* | 35µM* | 8% | ? | ?
Cc1cccc(NC(=O)CSCC(=O)NCc2ccco2)c1 | -22% | 3% | · | 10% | -29%
COc1cc([N+](=O)[O-])cc(/C=N/NC(=O)c2ccc(C)nc2)c1O | ? | 21%[59 µM] | ? | 16% | 10µM*
COc1ccc(NC(=S)NCCc2c[nH]c3ccccc23)cc1 | -33% | 32%[59 µM] | -12% | -25% | 45µM*
COc1cc(-c2cc(OC)c3c(C)oc(C)c3c(=O)c2)ccc1OC(=O)c1ccccc1Cl | ? | ? | · | 27% | ?
COc1ccc(C2Nc3ccccc3C(=O)N2Cc2ccco2)cc1OC (centres undefined) | -20%[57.1 µM] | · | · | ? | ·
Cc1ccc(CN2CCN(/N=C/c3cccn3C)CC2)c(C)c1 | 40µM* | 25µM* | -17% | ? | 50µM*
COc1ccc(NC(=O)CSc2nnc(Cc3cccn3C)n2-c2ccc(OC)cc2)cc1 | -20% | 45µM* | -12% | 18% | 50µM*
COCCn1cnc2c1-c1ccc(OC)c(c1)OC/C=C\COc1cccc-2c1 | ? | · | · | -25% | ·
O=C1c2cccc3c(O)ccc(c23)C(=O)N1Cc1ccco1 | -17% | 40µM* | ? | 20% | -3%
CN(C1CCCCC1)S(=O)(=O)c1ccc(F)c(C(=O)Nc2ccc(C(F)(F)F)cc2)c1 | -8% | 13%[59 µM] | · | 52% | 8%
CN(C(=O)c1cnc(N2CCOCC2)c2ccccc12)c1ccccc1F | 8% | -5%[59 µM] | · | 23%[57 µM] | 3%
